Measurements from PubChem BioAssay.
Unmarked numbers belong to inactive results. Active and inactive are the calls of the source. Unless noted, no stated cut-off is given here; in the data, active means inhibition above about 25%; inactive means the rest.

Experiments:
[1] = biological target: Nuclear receptor coactivator 3 (Homo sapiens) (UniProt Q9Y6Q9); assay: SRC3 coactivator transcriptional activity inhibitors, confirmation, cell-based, luminescence, quadruplicate (AID 588792;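 active means mean inhibition over 43.08%, the solvent-only control mean plus 3 SD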;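 further: 0% = DMSO treated cells and 100% = gossypol at 36 µM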); conditions: HEK293 GAL4-SRC3 luciferase reporter, at 3.6 µM, stronger effect = higher value
Sequence of Nuclear receptor coactivator 3 (Homo sapiens) (Q9Y6Q9 whole entry, looked up, the tested form may be a part): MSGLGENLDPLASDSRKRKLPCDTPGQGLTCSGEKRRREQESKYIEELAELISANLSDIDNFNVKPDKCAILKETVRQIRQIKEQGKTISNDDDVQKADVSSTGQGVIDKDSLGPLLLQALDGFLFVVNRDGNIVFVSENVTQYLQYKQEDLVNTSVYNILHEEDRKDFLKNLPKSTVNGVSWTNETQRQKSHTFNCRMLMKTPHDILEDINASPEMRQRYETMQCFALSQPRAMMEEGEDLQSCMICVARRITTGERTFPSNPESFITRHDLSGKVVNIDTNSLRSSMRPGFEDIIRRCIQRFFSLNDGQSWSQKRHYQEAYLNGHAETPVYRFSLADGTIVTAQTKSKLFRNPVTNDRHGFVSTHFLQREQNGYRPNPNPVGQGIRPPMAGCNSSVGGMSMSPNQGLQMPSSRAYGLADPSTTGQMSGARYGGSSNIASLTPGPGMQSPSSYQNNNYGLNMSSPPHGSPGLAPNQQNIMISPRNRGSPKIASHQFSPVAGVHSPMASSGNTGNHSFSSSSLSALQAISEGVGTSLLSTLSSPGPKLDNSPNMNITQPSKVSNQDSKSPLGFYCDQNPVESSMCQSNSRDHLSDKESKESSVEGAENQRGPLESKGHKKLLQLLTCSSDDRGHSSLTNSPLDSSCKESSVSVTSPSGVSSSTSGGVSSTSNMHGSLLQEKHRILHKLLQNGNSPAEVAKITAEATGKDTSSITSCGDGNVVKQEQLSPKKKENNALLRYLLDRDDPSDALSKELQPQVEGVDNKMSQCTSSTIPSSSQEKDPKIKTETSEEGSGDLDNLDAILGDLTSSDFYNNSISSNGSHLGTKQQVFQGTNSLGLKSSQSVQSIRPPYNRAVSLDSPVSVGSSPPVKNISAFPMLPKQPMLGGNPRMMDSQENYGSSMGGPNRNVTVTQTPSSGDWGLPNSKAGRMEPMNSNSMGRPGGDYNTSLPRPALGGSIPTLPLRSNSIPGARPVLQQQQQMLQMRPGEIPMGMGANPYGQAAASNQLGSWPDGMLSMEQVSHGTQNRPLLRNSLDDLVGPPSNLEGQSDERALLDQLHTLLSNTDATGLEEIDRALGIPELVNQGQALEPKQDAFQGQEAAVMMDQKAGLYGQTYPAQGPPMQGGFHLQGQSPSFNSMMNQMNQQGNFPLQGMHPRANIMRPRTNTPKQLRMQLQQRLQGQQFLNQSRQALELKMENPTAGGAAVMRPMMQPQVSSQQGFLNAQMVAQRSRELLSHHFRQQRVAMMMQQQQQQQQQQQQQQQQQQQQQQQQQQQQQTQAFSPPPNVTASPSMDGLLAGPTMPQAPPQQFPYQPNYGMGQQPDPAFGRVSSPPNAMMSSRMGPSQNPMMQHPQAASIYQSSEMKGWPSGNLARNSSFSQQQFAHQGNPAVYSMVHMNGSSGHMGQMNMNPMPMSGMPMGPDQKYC

[2] = system: transactivating tegument protein VP16 (Human herpesvirus 1), Gal4-VP16 luciferase reporter; assay: VP16 transactivation inhibitors, counter-screen for SRC3 inhibitor project, cell-based, luminescence, high throughput (AID 588794; in the data active means inhibition above about 30%); conditions: mammalian cells, VP16-driven luciferase reporter luminescence; at 3.6 µM; stronger effect = higher value
[3] = biological target: Nuclear receptor coactivator 1 (Homo sapiens) (UniProt Q15788); assay: SRC1 coactivator transcriptional activity inhibitors, confirmation, cell-based, luminescence, quadruplicate (AID 588820;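 active means mean inhibition above 46.68%, the untreated control wells mean plus 3 SD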;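 further: 0% = DMSO wells and 100% = gossypol 36 µM treated wells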); conditions: HEK293 GAL4-SRC1 luciferase reporter, at 3.6 µM, stronger effect = higher value
Sequence of Nuclear receptor coactivator 1 (Homo sapiens) (Q15788 whole entry, looked up, the tested form may be a part): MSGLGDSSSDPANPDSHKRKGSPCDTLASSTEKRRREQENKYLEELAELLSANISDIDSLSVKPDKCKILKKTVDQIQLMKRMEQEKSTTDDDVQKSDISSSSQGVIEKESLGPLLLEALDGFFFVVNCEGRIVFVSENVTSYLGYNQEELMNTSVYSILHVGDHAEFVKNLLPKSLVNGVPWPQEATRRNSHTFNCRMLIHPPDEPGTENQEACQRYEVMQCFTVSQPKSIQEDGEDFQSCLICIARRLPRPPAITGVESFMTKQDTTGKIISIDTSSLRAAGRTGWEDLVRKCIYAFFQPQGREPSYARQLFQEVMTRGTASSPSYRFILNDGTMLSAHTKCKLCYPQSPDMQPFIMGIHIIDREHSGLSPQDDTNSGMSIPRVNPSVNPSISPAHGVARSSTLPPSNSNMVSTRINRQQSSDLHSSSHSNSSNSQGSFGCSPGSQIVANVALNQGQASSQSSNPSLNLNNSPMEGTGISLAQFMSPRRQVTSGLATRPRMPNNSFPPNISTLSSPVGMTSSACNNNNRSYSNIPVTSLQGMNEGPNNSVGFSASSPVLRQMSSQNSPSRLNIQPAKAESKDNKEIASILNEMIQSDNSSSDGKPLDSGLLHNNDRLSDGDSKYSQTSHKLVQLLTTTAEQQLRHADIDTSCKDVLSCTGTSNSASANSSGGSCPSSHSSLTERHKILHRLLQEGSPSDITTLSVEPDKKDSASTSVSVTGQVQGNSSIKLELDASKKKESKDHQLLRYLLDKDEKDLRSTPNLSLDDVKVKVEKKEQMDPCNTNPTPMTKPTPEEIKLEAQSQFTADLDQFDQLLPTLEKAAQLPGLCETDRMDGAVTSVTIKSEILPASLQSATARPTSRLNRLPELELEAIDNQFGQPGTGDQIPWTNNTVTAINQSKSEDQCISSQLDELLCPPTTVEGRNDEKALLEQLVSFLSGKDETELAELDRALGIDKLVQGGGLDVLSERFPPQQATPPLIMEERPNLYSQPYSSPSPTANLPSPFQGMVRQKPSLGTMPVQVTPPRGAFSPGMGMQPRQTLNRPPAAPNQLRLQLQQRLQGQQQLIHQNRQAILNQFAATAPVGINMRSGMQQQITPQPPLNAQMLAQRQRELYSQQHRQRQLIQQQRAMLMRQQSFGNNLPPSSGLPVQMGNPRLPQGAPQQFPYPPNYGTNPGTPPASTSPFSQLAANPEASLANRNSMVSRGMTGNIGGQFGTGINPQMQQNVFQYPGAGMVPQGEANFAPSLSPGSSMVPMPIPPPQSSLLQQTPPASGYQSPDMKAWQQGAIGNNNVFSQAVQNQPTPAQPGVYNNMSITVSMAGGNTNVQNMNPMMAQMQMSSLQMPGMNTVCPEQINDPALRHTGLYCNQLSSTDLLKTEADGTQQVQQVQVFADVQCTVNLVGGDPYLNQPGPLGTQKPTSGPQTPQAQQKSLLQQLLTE

[4] = VP16 transactivation inhibitors, counter-screen for SRC1 inhibitor project, cell-based, luminescence, high throughput (AID 588824); conditions: cell-based VP16 transactivation luciferase luminescence; at 3.6 µM; stronger effect = higher value

Compound | inhibition [1] | inhibition [2] | inhibition [3] | inhibition [4]
COc1cccc(/C=N/NC(=O)c2cc(-c3cccn3C)n[nH]2)c1O | 41.2% | 35.7% (active) | 37.6% | 35.6% (active)
COc1ccc2c(c1OC)C(=O)N1c3ccccc3C(=O)N(c3ccc(F)cc3)C21 (stereo unspecified) | 7.69% | 4.54% | -3.13% | 3.89%
CC(C)CC(=O)/C(=C\c1ccc(Cl)cc1Cl)n1cncn1 | 60.2% (active) | 48.8% (active) | 14.1% | 55.6% (active)
C/C(=N\NC(=O)c1nnn(-c2nonc2N)c1-c1ccccc1)c1ccccc1O | 49.2% (active) | 44.6% (active) | 60.8% (active) | 40.6% (active)
COC(=O)c1c(C)oc2ccc(N(C(=O)c3ccncc3)S(=O)(=O)c3ccc(C)cc3C)cc12 | 1.85% | 36.2% (active) | -7% | 27.3% (active)
COC(=O)c1ccc2nc(NC(=O)C(C)(C)C)sc2c1 | -14.6% | -16.8% | -142% | -60.1%
Cc1csc(CNc2ncnc3ccc(-c4ccoc4)cc23)c1 | 52.7% (active) | 47.6% (active) | 48% (active) | 44.5% (active)
COc1cccc2nc3c(C(=O)NCCN(C)C)cccc3cc12 | 35.9% | 39.9% (active) | 46.5% | 32.7% (active)
CC[n+]1ccccc1/C=C/c1ccc(N(C)C)cc1 | 15.6% | 47.5% (active) | 15.4% | 40.1% (active)
Cc1ccc(S(=O)(=O)N(C)Cc2ccc(C(=O)N/N=C/c3ccc(OC(F)F)cc3OC(F)F)cc2)cc1 | 10.9% | 18.8% | -28.9% | 20%
CN1CC(=O)N2C(c3cccc([N+](=O)[O-])c3)c3[nH]c4ccccc4c3C[C@H]2C1=O (stereo partly specified) | 36.1% | 36.7% (active) | 26.9% | 34.5% (active)
CCOC(=O)N=Nc1c2ccccc2c2nc3no[nH]c3nc12 | 95.7% (active) | 93.1% (active) | 88.3% (active) | 92.4% (active)
COc1ccc(-c2c[n+]3c(n2-c2ccccc2)SCC3)cc1 | 17.9% | 14.3% | 11.1% | 21%
O=C(N/N=C/c1cc(Cl)ccc1O)C(=O)Nc1ccccc1OC(F)(F)C(F)F | 29.3% | 38.3% (active) | 37.7% | 44.3% (active)
O=C(Nc1nc(-c2ccccc2)cs1)c1ccc2c(=O)n3c(nc2c1)CCCCC3 | 9.45% | 31.6% (active) | -12% | 30.9% (active)
Cc1ccc(S(=O)(=O)NC(CC(C)C)C(=O)NCC(c2ccco2)N2CCCCC2)cc1 (stereo unspecified) | 27% | 2.93% | 32.8% | -1.82%
CCN(CC)c1ccc(/C=N/NC(=O)CNC(=O)C2COc3ccccc3O2)c(O)c1 (stereo unspecified) | 24.4% | 17.7% | 8.85% | 18.9%
CN(Cc1c(C(=O)N/N=C/c2ccccc2O)nnn1-c1nonc1N)C1CCCCC1 | 66.8% (active) | 46.5% (active) | 59.7% (active) | 59.8% (active)
Cc1ccc(S(=O)(=O)N2C[C@@H]3CCCC[C@@H]3[C@@H](C)[C@H]2c2cn(Cc3ccccc3)c3ncccc23)cc1 | 22.3% | 47.6% (active) | 25.8% | 42.2% (active)
O=C(N/N=C\c1c(O)ccc2ccccc12)c1cncc(Br)c1 | 83% (active) | 84% (active) | 77.7% (active) | 80.5% (active)
Oc1ccc(C=NNc2ccccn2)c(O)c1 | 76% (active) | -12.1% | 14.7% | -1.88%
O=C(/C=C/c1ccc(OCCCF)cc1)Nc1ccnc(-c2cccnc2)n1 | 17.1% | 11.1% | -25.6% | 15.8%
COc1cc(/C=C/C(=O)Nc2ccc(OC)c(S(=O)(=O)N3CCOCC3)c2)ccc1OCC#N | 12.1% | 32.6% (active) | 19.1% | 40.3% (active)
COc1ccc(Cc2nnc(SCc3ccc([N+](=O)[O-])cc3)o2)cc1 | 26.2% | 15.8% | 19.3% | 17.4%
